Source: the supplement of paper PMC13380429

System: Vero E6 infected with SARS-CoV-2
Test: inhibition of SARS-CoV-2 cytopathic effect; higher = more antiviral protection, active = above 15
Details: 48 h

Measured: inhibition of SARS-CoV-2 cytopathic effect

COc1cc2c(cc1OC)[C@@H](Cc1cc(OC)c(OC)c(OC)c1)[N+](C)(CCCOC(=O)CC/C=C/CCC(=O)OCCC[N+]1(C)CCc3cc(OC)c(OC)cc3[C@H]1Cc1cc(OC)c(OC)c(OC)c1)CC2 (stereo not given in full) [mivacurium]
inactive: 1 nM -2.73% | 8.33 nM -1.95% | 100 nM 2.74% | 833.33 nM 3.32% | 10000 nM 0.83%

CN1CCN(c2nc3ccccc3nc2Cl)CC1
inactive: 1 nM -3.46% | 8.33 nM -0.96% | 100 nM -3.46% | 833.33 nM 0.73% | 10000 nM 5.89%

OCC(Br)(Br)Br [tribromoethanol]
inactive: 1 nM 3.45% | 8.33 nM 0.33% | 100 nM 2.81% | 833.33 nM 4.01% | 10000 nM 1.49%

Cc1cc(-c2ncc(CC(=O)Nc3ccc(-c4cnccn4)cn3)cc2C)ccn1
inactive: 1 nM -0.34% | 8.33 nM -0.01% | 100 nM -1.16% | 833.33 nM 1.44% | 10000 nM 2.89%

O=c1ccn([C@@H]2O[C@H](CO)[C@@H](O)[C@H]2O)c(=O)[nH]1 [uridine]
inactive: 1 nM 0.24% | 8.33 nM 0.14% | 100 nM 0.2% | 833.33 nM -1.16% | 10000 nM 2.27%

CCOCOC[C@H](C[C@H](C)C(=O)NO)NC(=O)c1ccc(Oc2ccccc2)cc1
inactive: 1 nM 4.15% | 8.33 nM 13.5% | 100 nM 5.33% | 833.33 nM -3.29% | 10000 nM -6.18%

CN(C)c1ccc(/C=C2\C(=O)Nc3ccccc32)cc1
inactive: 1 nM 2.81% | 8.33 nM -0.37% | 100 nM 1.44% | 833.33 nM 2.25% | 10000 nM 0.95%
